LASV entry inh: qHTS for Inhibitors of binding or entry into cells for Lassa Virus; 1.2% of 300,000 active; Lassa virus pseudotype entry inhibition, cell reporter; Potency, µM (titrated, usually from 37.9 µM), inactives show at the top dose activity change, negative = inhibition, usual class: inhibitors; calls by dose curve; tested in HEK293 cells; also: potency is read from the fitted curve at half-maximal effect; nearly all actives have a fitted effect of over 50% in size
Marburg entry inh: qHTS for inhibitors of binding or entry into cells for Marburg Virus; 1.8% of 300,000 active; AID 540276, 2011; Marburg virus pseudotyped entry inhibition, cell reporter; Potency, µM (top dose mostly 37.8 µM), inactives show at the top dose activity change, negative = inhibition, actives largely listed as inhibitors; calls by dose curve; tested in HEK293 cells; also: potency is read from the fitted curve at half-maximal effect
FMDV inh: High Throughput Screening for Foot and Mouth Disease Virus Antivirals; FMDV antiviral cell-based qHTS; Potency, µM (top dose mostly 57.9 µM), inactives show at the highest dose activity change, negative = inhibition, actives largely listed as inhibitors; 1.2% of 410,000 active; calls by dose curve; tested in HEK293T cells; also: read-out not given here; potency is read from the fitted curve at half-maximal effect; nearly all actives have a fitted effect of over 45% in size
HCMV inh: qHTS Assay for inhibitors of the human cytomegalovirus (HCMV). HFF cells, HCMV-luciferase reporter, 72 h; hits give low values. activity change, negative = inhibition, % at 57.5 µM. 4.5% of 410,000 active. AID 1259415, 2018; in the data active = activity change below about -60%; inconclusive = no clear call, values can overlap the other calls; inactive = above about -39%
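Cell-based, HFFs, 1000 cells/well, 16 h 37C; cpds in DMSO + HCMV-luc, MOI 1 PFU/cell; 72 h 37C; OneGlo luminescence after 5 min RT; norm. to buffer vs Salinomycin 10uM.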
An asterisk follows results filed as active; ? = inconclusive; . = not tested or not shown; [ ] = remark or other dose. An excerpt weighted towards active compounds, which were near 6.2% of everything screened. % is scaled to controls: 0 for no effect and ±100 for the full control effect.

SMILES	LASV entry inh	Marburg entry inh	FMDV inh	HCMV inh
C[C@@H]1O[C@@H](O[C@H]2C[C@@H](O)[C@]3(CO)[C@H]4[C@H](O)C[C@]5(C)[C@@H](C6=CC(=O)OC6)CC[C@]5(O)[C@@H]4CC[C@]3(O)C2)[C@H](O)[C@H](O)[C@H]1O	0.0461µM*	0.0651µM*	?	.
Cc1ccc(NCC(=O)N/N=C/c2ccncc2)cc1	2.0%	14.5%[46.1 µM]	25.5%	-2.2
CCNc1ncc2ncc(=O)n(C3CC3)c2n1	.	.	-1.4%	.
Cc1ccc2nc(-c3ccc(NC(=O)COC(=O)c4ccc(Br)o4)cc3)sc2c1	5.62µM*	?	?	41.2
COc1ccc(-c2cccc(C3CC=CC4C3C(=O)N(Cc3ccccc3)C4c3ccc(C(F)(F)F)cc3)c2)cc1 (stereo not given)	.	.	-10.6%	-67.3*
CC(=O)N1CCCc2cc(S(=O)(=O)N3CCCC(C(=O)Nc4cccc(Cl)c4C)C3)ccc21 (stereo not given)	-7.1%[46.1 µM]	.	?	-19.8
CC(C)Oc1cc(F)ccc1-c1cc(C(=O)Nc2cccc(C(F)(F)F)c2)[nH]n1	.	.	?	-63.9*
Cc1ccc(OCC(=O)Nc2ccc(C(=O)OCc3cc(=O)n4ccsc4n3)cc2)cc1C	-8.9%[46.1 µM]	.	35.5µM*	1.2
CCOC(=O)N1CCc2c(sc3c2c(=O)n(CCc2ccccc2)c(=O)n3CC(=O)Nc2ccccc2C)C1	0.1%[46.1 µM]	-9.7%[46.1 µM]	-14.0%	-35.4
CCC(=O)NC(c1cccs1)c1cc([N+](=O)[O-])c2cccnc2c1O (stereo not given)	?	?	0.0%	-80.8*
CCCOC(=O)CSC1=C(C#N)[C@H](c2ccccc2OC)[C@H](C#N)C(=O)N1	.	6.2%	.	.
O=C(Nc1ccc(S(=O)(=O)N2CCCCCC2)cc1)c1ccc(Br)o1	9.2µM*	?	46.0%	?
CCOc1ccc(Br)cc1S(=O)(=O)Nc1cccc(S(=O)(=O)NC2=NCCC2)c1	.	.	33.7%	-6.2
CCOc1cc(/C=N/NC(N)=O)cc(Br)c1OCC(=O)Nc1ccccc1C	-4.4%	11.2µM*	-17.8%	-21.5
Cc1cccc(N2CCN(C(=O)c3ccc(CS(=O)c4cccc(Cl)c4)o3)CC2)c1C (stereo not given)	?	.	?	-86.9*
C[C@H](CO)N1C[C@H](C)[C@@H](CN(C)C(=O)c2ccc3c(c2)OCO3)Oc2cc(/C=C/c3ccccc3)ccc2S1(=O)=O	.	.	33.4%	-61.9*
O=c1[nH]c(=O)n([C@H]2C[C@H](O)[C@@H](CO)O2)cc1C(F)(F)F	?	?	-21.5%	-1.2
c1ccc(-c2nc(-c3ccccn3)no2)cc1	?	?	12.6µM*	-17.5
CCOc1ccc(N(CC(=O)Nc2ccccc2OC)S(=O)(=O)c2ccccc2)cc1	.	.	1.8%	-86.7*
N#CCC(=O)Nc1ccc(C(=O)NCCC(c2ccccc2)c2ccccc2)cc1	.	-6.0%[46.1 µM]	-27.4%	-13.6
OCC1(Cc2ccccc2)CCN(Cc2cnc(-c3ccc(Cl)cc3)nc2)CC1	?	?	-7.8%	-66.7*
Cn1c(C(=O)N2CCCC(C(=O)NCCc3ccccc3)C2)cc2sccc21 (stereo not given)	?	?	.	-97.3*
Cc1cc(=O)[nH]c(N=N/C(=N/Nc2ccc(O)cc2)c2ccccc2)n1	20µM*	?	-22.7%	68.3
CCc1ccc(C(=O)COC(=O)c2cccs2)cc1	.	-7.5%	6.1%	23.6
CC(=O)Nc1cccc(C(=O)/C=C/c2ccc(N(C)C)cc2)c1	-9.8%	4.2%	26.2%	30.0
SMILES	LASV entry inh	Marburg entry inh	FMDV inh	HCMV inh
CCN(Cc1ccccc1)C(c1ccncc1)c1nnnn1C(C)(C)C (stereo not given)	-47.3%	-18.6%	-22.9%	-25.2
Cc1ccc(C(=O)Nc2ccc(Br)c(C(F)(F)F)c2)cc1	?	16.4µM*	-14.9%	24.5
CN1C(=O)C(C)(C)c2cc(S(=O)(=O)N3CCCC3C(=O)Nc3ccc(F)cc3)ccc21 (stereo not given)	-3.7%[46.1 µM]	.	-9.3%	-21.1
Cc1ccccc1S(=O)Cc1ccc(C(=O)NC2CCCCCC2)o1 (stereo not given)	-28.7%[46.1 µM]	1.3%[46.1 µM]	-13.6%	12.2
CCc1cc(C(=O)NCC2Cc3cc(C)cc(-c4cc(C(C)=O)ccc4F)c3O2)n(C)n1 (stereo not given)	.	.	-23.8%	.
C#C[C@H](N)CCC(=O)O	.	-0.3%	.	.
CCc1c(C)sc(NC(=O)c2cc(-c3cc(OC)ccc3OC)on2)c1C#N	-14.4%	?	-9.9%	-67.8*
Cc1cccc(-c2ocnc2C(=O)Nc2ccccc2NC(=O)c2ccccn2)c1	?	?	-0.5%	-97.7*
CCCCCc1nc2c(c(=O)c3ccccc3n2C)c(=O)n1C1CCCCCC1	15.8µM*	?	31.6µM*	?
CCOC(=O)Cn1c(S(=O)(=O)Cc2cccc(F)c2)nc(-c2ccccc2)c1-c1ccccc1	7.3µM*	2.59µM*	-15.4%	?
Cc1cccc(NC(=O)NCCOCCn2c(=O)oc3ccccc32)c1C	8.1%[46.1 µM]	4.4%[46.1 µM]	-12.1%	19.1
COc1cc2ncc3c(-c4ccc(C)cc4)nn(-c4ccc(F)cc4F)c3c2cc1OC	-9.4%[46.1 µM]	.	-21.9%	-27.3
CN(CC(=O)NCCc1ccc(S(N)(=O)=O)cc1)Cc1ccc(Cl)cc1Cl	-17.1%	?	?	-86.3*
CCc1nc2ccc(C(=O)NCc3ccccc3C)cc2nc1CC	?	.	-15.3%	16.3
COC(=O)[C@]1(C=C2c3ccccc3C[C@H](OC)[C@@H]2C)[C@@H]2CC=C[C@@H]21	.	-7.8%[14.2 µM]	.	.
CCOc1cc(/C=C/c2ccc3cccc([N+](=O)[O-])c3n2)ccc1O	?	?	?	-99.3*
COc1ccc(-c2n[nH]c(C)c2-c2cnn(-c3ccccc3)c2)c(O)c1	-16.0%	?	-16.3%	61.2
O=c1n(CC2CO2)c(=O)n(CC2CO2)c(=O)n1CC1CO1 (stereo not given)	?	0.447µM*	-11.7%	-62.0*
O=C(Cn1cc(SCc2c(F)cccc2Cl)c2ccccc21)N1CCCCC1	4.8%[46.1 µM]	.	21.2%	124.2
CCCCOC(=O)c1ccc(NC(=O)c2cc3c(=O)n4cccc(C)c4nc3s2)cc1	?	0.7%[46.1 µM]	-3.8%	28.5
CC(C)(C)OC(=O)/C=C/[C@H]1Cc2ccccc2N1	.	.	.	19.4
COc1cc(CO)ccc1OCc1nnnn1-c1ccc(C)cc1	0.3%	14.5%	-8.7%	-63.4*
CCOC(=O)c1c(NC(=O)CSc2ncccn2)sc2c1CCN(Cc1ccccc1)C2	?	16.4µM*	?	29.3
CCOc1cc(/C=N/NC(=O)c2ccc(O)cc2)ccc1Oc1nc(Cl)ncc1F	.	.	-25.4%	-71.1*
CC(=O)c1c(C)n(-c2ccc(Cl)cc2)c2ccc(OC(=O)COc3ccccc3)cc12	11.0%[46.1 µM]	.	-11.3%	-16.8
Cc1ccc2c(c1)COc1c3ccc(C(=O)O)cc3nn1-2	.	.	10µM*	0.2
Cc1cccc(C(=O)OCC(=O)NC2CCCCCCC2)c1	.	.	16.5%	-63.8*
Cc1nc2c(c(C)c1CCC(=O)NCc1ccc(F)cc1)c(=O)n(C)c(=O)n2C	-3.3%[46.1 µM]	14.9%[46.1 µM]	2.5%	5.5

Screening data as filed in PubChem.
